Results filed as inconclusive are left out. Active and inactive are the calls of the source. Calls follow the shape of the dose curve; as a rule, active = well fitted inhibition curve with a large enough effect; inconclusive = small, poorly fitted or top-dose-only effect; inactive = flat fitted curve, though single readings scatter.
Experiments:
Test in all cases: qHTS profiling for inhibitors of Plasmodium falciparum proliferation (AID 504749); also: nearly all actives have a fitted effect of over 60% in size
Conditions in all cases: P. falciparum in erythrocytes, SYBR Green DNA, 72 h; series mostly up to 28.7 µM
ATS95 = test system: ATS95
Summary of the method: (§1)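 P. falciparum-infected erythrocytes (0.3% parasitemia, 2.5% hematocrit final) were exposed to compounds for 72 h at 37 C in 5% CO2, then lysed with SYBR Green buffer overnight at room temperature; parasite DNA fluorescence was normalized to artemisinin and DMSO controls.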

C2A = test system: C2A
Summary of the method: as §1

CP211 = test system: CP211
Summary of the method: as §1

CP215 = test system: CP215
Summary of the method: as §1

CP217 = test system: CP217
Summary of the method: as §1

CP250 = test system: CP250
Summary of the method: as §1

CP252 = test system: CP252
Summary of the method: as §1

CP256 = test system: CP256
Summary of the method: as §1

CP262 = test system: CP262
Summary of the method: as §1

CP269 = test system: CP269
Summary of the method: as §1

CP325 = test system: CP325
Summary of the method: as §1

CP329 = test system: CP329
Summary of the method: as §1

ECU = test system: ECU
Summary of the method: as §1

FAB9 = test system: FAB9
Summary of the method: as §1

N140 = test system: N140
Summary of the method: as §1

P93_24 = test system: P93_24
Summary of the method: as §1

PAD = test system: PAD
Summary of the method: as §1

PC15 = test system: PC15
Summary of the method: as §1

PC26 = test system: PC26
Summary of the method: as §1

SC27B = test system: SC27B
Summary of the method: as §1

Measured: Potency

Oc1ccc(/C=C\c2cc(O)cc(O)c2)cc1
inactive: all assays above
